Assay results: PubChem BioAssay (EPA / NIEHS)
The source made the active and inactive calls. Rule for the calls: active = hit-call score of the fitted dose curve at least 0.9, where 1 is the maximum; inactive = score below 0.9.

Key:
[1] = read-out: Collagen I, COL1A1 (gene 1277); test: BSK_MyoF_CollagenI: BioMAP Diversity Plus: MyoF Assay for Collagen I Biomarker Activity (AID 2284238); conditions: primary human lung fibroblasts
Outline: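 Lung fibroblasts (human primary) dosed, 24 h; Collagen I by ELISA; positive-direction fit vs DMSO control. Parallel SRB total-protein staining (0.1% SRB, 10% TCA fixation, 560 nm) flags overt cytotoxicity.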

[2] = read-out: Collagen III, COL3A1 (gene 1281); test: BSK_MyoF_CollagenIII: BioMAP Diversity Plus: MyoF Assay for Collagen III Biomarker Activity (AID 2284239); conditions: primary human lung fibroblasts
Outline: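 ELISA read-out of collagen III from human lung fibroblasts after 24 h of chemical treatment. The DMSO control served as negative control and baseline, with values fitted in the positive direction.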

[3] = read-out: Interleukin 17F (IL17F), IL17F (gene 112744); test: BSK_BT_xIL17F: BioMAP Diversity Plus: BT Assay for Interleukin 17F (IL17F) Biomarker Activity (AID 2284243); conditions: primary human B cells with PBMC
Outline: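 Compound was added to co-cultures of human B cells and PBMC. After 24 hours, IL-17F released into the medium was measured with LumineX xMAP technology. Responses were then fitted upward relative to DMSO.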

[4] = read-out: Interleukin 2 (IL2), IL2 (gene 3558); test: BSK_BT_xIL2: BioMAP Diversity Plus: BT Assay for Interleukin 2 (IL2) Biomarker Activity (AID 2284245); conditions: primary human B cells with PBMC
Outline: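 The BT system combines human B cells with peripheral blood mononuclear cells. Twenty-four hours after chemical dosing, secreted IL-2 was measured with xMAP bead technology, and responses were analyzed as increases over DMSO controls.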

[5] = read-out: Basic fibroblast growth factor (bFGF), FGF2 (gene 2247); test: BSK_MyoF_bFGF: BioMAP Diversity Plus: MyoF Assay for Basic fibroblast growth factor (bFGF) Biomarker Activity (AID 2284246); conditions: primary human lung fibroblasts
Outline: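 Chemicals are added to human lung fibroblast cultures and incubated 24 h. bFGF is then measured by ELISA, while parallel cultures receive SRB staining for total protein as a cytotoxicity check. Data are fitted upward against DMSO.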

[6] = read-out: Collagen IV, COL4A1 (gene 1282); test: BSK_MyoF_CollagenIV: BioMAP Diversity Plus: MyoF Assay for Collagen IV Biomarker Activity (AID 2284247); conditions: primary human lung fibroblasts
Outline: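 Human lung fibroblast system, 24 h chemical exposure. Endpoint: Collagen IV by ELISA, upward fit vs DMSO.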

[7] = read-out: Plasminogen activator inhibitor-1 (PAI1), SERPINE1 (gene 5054); test: BSK_MyoF_PAI1: BioMAP Diversity Plus: MyoF Assay for Plasminogen activator inhibitor-1 (PAI1) Biomarker Activity (AID 2284256); conditions: primary human lung fibroblasts
Outline: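 Primary human lung fibroblasts are dosed and incubated 24 h. PAI-1 is then measured by ELISA, while parallel cultures undergo SRB staining for overt cytotoxicity. Increases over DMSO define activity.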

[8] = read-out: Interleukin-8 (IL8), CXCL8 (gene 3576); test: BSK_MyoF_IL8: BioMAP Diversity Plus: MyoF Assay for Interleukin-8 (IL8) Biomarker Activity (AID 2284261); conditions: primary human lung fibroblasts
Outline: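 IL-8 levels were measured by ELISA in human lung fibroblasts harvested 24 h after compound addition. Responses were analysed as gain of signal over the DMSO baseline.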

Decorin, DCN (gene 1634) = test: BSK_MyoF_Decorin: BioMAP Diversity Plus: MyoF Assay for Decorin Biomarker Activity (AID 2284265); conditions: primary human lung fibroblasts
Outline: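 Compound is added to lung fibroblast cultures; cells incubate 24 h; decorin is then measured by ELISA; the response is analysed upward against DMSO controls.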

[9] = read-out: Monokine induced gamma interferon (MIG), CXCL9 (gene 4283); test: BSK_KF3CT_MIG: BioMAP Diversity Plus: KF3CT Assay for Monokine induced gamma interferon (MIG) Biomarker Activity (AID 2284248); conditions: primary human keratinocytes with fibroblasts
Outline: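 KF3CT system: keratinocyte/fibroblast co-culture, 24 h post-dose, MIG by ELISA; activity vs DMSO, positive fitting direction.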

[10] = read-out: Collagen I, COL1A1 (gene 1277); test: BSK_hDFCGF_CollagenI: BioMAP Diversity Plus: hDFCGF Assay for Collagen I Biomarker Activity (AID 2284250); conditions: primary human foreskin fibroblasts
Outline: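 Collagen I ELISA, primary human foreskin fibroblasts, 24 h chemical exposure, DMSO = negative control/baseline, positive fitting direction.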

[11] = read-out: Interferon-inducible T-cell alpha chemoattractant (ITAC), CXCL11 (gene 6373); test: BSK_hDFCGF_ITAC: BioMAP Diversity Plus: hDFCGF Assay for Interferon-inducible T-cell alpha chemoattractant (ITAC) Biomarker Activity (AID 2284251); conditions: primary human foreskin fibroblasts
Outline: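 Measured by ELISA, the chemokine level serves as the endpoint in human skin fibroblast primary cultures 24 h after compound addition. Increases relative to DMSO-treated wells define activity.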

[12] = read-out: Plasminogen activator inhibitor-1 (PAI1), SERPINE1 (gene 5054); test: BSK_KF3CT_PAI1: BioMAP Diversity Plus: KF3CT Assay for Plasminogen activator inhibitor-1 (PAI1) Biomarker Activity (AID 2284252); conditions: primary human keratinocytes with fibroblasts
Outline: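 Cells (human keratinocytes co-cultured with foreskin fibroblasts) are exposed to test chemical for 24 h. PAI-1 is then measured by ELISA and analysed for signal gain against DMSO.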

[13] = read-out: Interleukin-8 (IL8), CXCL8 (gene 3576); test: BSK_KF3CT_IL8: BioMAP Diversity Plus: KF3CT Assay for Interleukin-8 (IL8) Biomarker Activity (AID 2284254); conditions: primary human keratinocytes with fibroblasts
Outline: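 Chemicals were added to co-cultured human keratinocytes and foreskin fibroblasts, incubated 24 h, then IL-8 was quantified by ELISA. Cytotoxicity was tracked by sulforhodamine B total-protein staining in parallel cultures.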

Measured: AC50

c1ccc(-c2cccc(-c3ccccc3)c2)cc1
inactive: [4] | [5] | [6] | [7] | Decorin, DCN (gene 1634)
active: [1] 26.4 µM | [2] 32.9 µM | [3] 22.6 µM | [8] 20 µM

CCCCCCCCCCCCN(C)C
not listed: [9] | [10] | [11] | [12] | [13]
inactive: all other assays above

O=C1C=CC(=O)c2ccccc21
inactive: [8]
active: [1] 4.3 µM | [2] 4.13 µM | [3] 0.61 µM | [4] 0.714 µM | [5] 4.17 µM | [6] 2.56 µM | [7] 4.23 µM | Decorin, DCN (gene 1634) 1.33 µM

CCN(CC)C(=O)C(Cl)=C(C)OP(=O)(OC)OC
active: [2] 0.016 µM
not listed: [9] | [10] | [11] | [12] | [13]
inactive: all other assays above

Oc1c(Br)cc(Br)cc1Br
inactive: [2] | [3] | [4] | [5] | [7] | Decorin, DCN (gene 1634)
active: [1] 29.9 µM | [6] 20 µM | [8] 13.9 µM

N#CCCC(Br)(C#N)CBr (stereo not drawn)
active: [1] 25.7 µM | [2] 24.8 µM | [3] 9.32 µM | [4] 11 µM | [5] 25 µM | [6] 0.914 µM | [7] 26.4 µM
inactive: [8] | Decorin, DCN (gene 1634)

O=[N+]([O-])c1ccc(Nc2ccccc2)cc1
not listed: [9] | [10] | [11] | [12] | [13]
inactive: all other assays above

OC(Cc1ccccc1Cl)(Cn1cncn1)C1(Cl)CC1 (stereo not drawn)
not listed: [9] | [10] | [11] | [12] | [13]
inactive: all other assays above

CCOP(=O)(OCC)OC(=CCl)c1ccc(Cl)cc1Cl
inactive: [3] | [5] | [6] | [7] | [8]
active: [1] 35.8 µM | [2] 30.7 µM | [4] 20 µM | Decorin, DCN (gene 1634) 20 µM

CC(C)(C)c1cc([N+](=O)[O-])cc(C(C)(C)C)c1O
inactive: [1] | [5] | [8] | Decorin, DCN (gene 1634)
active: [2] 0.0556 µM | [3] 13 µM | [4] 20 µM | [6] 0.396 µM | [7] 0.016 µM

CCCCOC(=O)COC(=O)c1ccccc1C(=O)OCCCC
inactive: [9] | [10] | [11] | [12] | [13]

C=CC(Cl)CCl (stereo not drawn)
active: [1] 0.0855 µM | [6] 0.0311 µM | [7] 0.806 µM
inactive: [2] | [3] | [4] | [5] | [8] | Decorin, DCN (gene 1634)

CCC(C)(C#N)N=NC(C)(C#N)CC (stereo not drawn)
not listed: [9] | [10] | [11] | [12] | [13]
inactive: all other assays above

O=C(CCl)NCO
active: [8] 3.97 µM
not listed: [9] | [10] | [11] | [12] | [13]
inactive: all other assays above

Cc1cccc(OP(=O)(Oc2cccc(C)c2)Oc2cccc(C)c2)c1
inactive: [1] | [2] | [3] | [4] | [5] | [8] | Decorin, DCN (gene 1634)
active: [6] 0.0382 µM | [7] 0.016 µM

O=C(Cc1ccccc1)OCCc1ccccc1
inactive: [9] | [10] | [11] | [12] | [13]

CC(C)(COCC1CO1)COCC1CO1 (stereo not drawn)
active: [3] 24.5 µM
not listed: [9] | [10] | [11] | [12] | [13]
inactive: all other assays above

C[C@]12CC[C@@H](O)C[C@@H]1CC[C@@H]1[C@@H]2CC[C@]2(C)C(=O)CC[C@@H]12
not listed: [9] | [10] | [11] | [12] | [13]
inactive: all other assays above

CCOC(=O)C(SP(=S)(OC)OC)c1ccccc1 (stereo not drawn)
not listed: [9] | [10] | [11] | [12] | [13]
inactive: all other assays above

O=[N+]([O-])c1cccc2ccccc12
not listed: [9] | [10] | [11] | [12] | [13]
inactive: all other assays above

Nc1ccc(N)cc1
not listed: [9] | [10] | [11] | [12] | [13]
inactive: all other assays above

Cc1cc(Cl)ccc1OC(C)C(=O)O (stereo not drawn)
not listed: [9] | [10] | [11] | [12] | [13]
inactive: all other assays above

Cc1c([N+](=O)[O-])c(C)c([N+](=O)[O-])c(C(C)(C)C)c1[N+](=O)[O-]
inactive: [2] | [4] | [5] | [6] | [7] | [8] | Decorin, DCN (gene 1634)
active: [1] 32.1 µM | [3] 28.1 µM

CC(C)N(C(=O)CCl)c1ccccc1
active: [1] 3.62 µM | [2] 1.12 µM | [3] 8.76 µM | [4] 11.8 µM | [5] 4 µM | [6] 4.16 µM | [7] 3.09 µM | [8] 20 µM | Decorin, DCN (gene 1634) 6 µM

Cc1cc(C(C)(C)c2ccc(O)c(C)c2)ccc1O
inactive: [3] | [4] | [5] | [6] | [7] | [8] | Decorin, DCN (gene 1634)
active: [1] 15.4 µM | [2] 15.1 µM

C#CCOC(=O)/C=C(C)/C=C/CC(C)CCCC(C)C (stereo not drawn)
active: [8] 4.33 µM
not listed: [9] | [10] | [11] | [12] | [13]
inactive: all other assays above

CCOC(=O)CC(=O)CCl
active: [3] 12.4 µM | [4] 20 µM
inactive: [1] | [2] | [5] | [6] | [7] | [8] | Decorin, DCN (gene 1634)

CCOC(=O)CCN(SN(C)C(=O)Oc1cccc2c1OC(C)(C)C2)C(C)C
inactive: [1] | [2] | [5] | [6] | [7] | [8] | Decorin, DCN (gene 1634)
active: [3] 30 µM | [4] 36.3 µM

O=C(O)COc1cc(Cl)c(Cl)cc1Cl
not listed: [9] | [10] | [11] | [12] | [13]
inactive: all other assays above

OCCCCO
inactive: [9] | [10] | [11] | [12] | [13]
